Measured values: PubChem BioAssay (NCATS)
Inconclusive results are not listed. Active and inactive are the calls of the source. Unless noted, calls follow the shape of the dose curve; as a rule, active = well fitted curve in the direction sought with a large enough effect; inconclusive = small, poorly fitted or top-dose-only effect, or another doubt; inactive = no such curve, though single readings can be large; an effect the other way counts as inactive or inconclusive.

Experiments:
[1] = molecular target: Lysosomal acid glucosylceramidase (Homo sapiens) (UniProt P04062); assay: Glucocerebrosidase-p2 (AID 348; in the data active = potency below about 10 µM; also: potency is read from the fitted curve at half-maximal effect); conditions: purified GBA, blue fluorogenic substrate, 40 min
Method in brief: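 Compounds titrated from 0.6 nM upwards against 0.2 nM enzyme in pH 5.9 citric acid/KH2PO4, taurocholate, tween-20; blue fluorogenic substrate 80 uM, 40 min room temperature, stopped and read Ex 365/Em 440 for AC50.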

[2] = AP1 Signaling Pathway (AID 357; active = well fitted curve in either direction with a large enough effect, not every such curve was filed as active;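 also: ME-180 reporter cells stimulated with EGF at its EC50 level; % is scaled to controls: 0 for no effect and ±100 for the full control effect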); conditions: ME-180 AP-1-bla reporter, EGF-induced, beta-lactamase ratio, 5 h; at 7.69 µM (top of the series) unless noted
Method in brief: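 Modulation of EGF-driven AP-1 transcription was assessed with a beta-lactamase reporter in ME-180 cells. Compound and EC50 EGF were co-incubated 5 hours at 37 °C before 2.5-hour CCF4 loading at room temperature and dual-emission reading.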

[3] = molecular target: Cytochrome P450 1A2 (Homo sapiens) (UniProt P05177); assay: p450-cyp1a2 (AID 410; calls by dose curve; also: potency is read from the fitted curve at half-maximal effect;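 as to activity change, negative = inhibition: -100% = full effect of reference inhibitor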); conditions: recombinant CYP1A2, luciferin-ME demethylation, luminescence; series mostly up to 57 µM
Method in brief: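 Inhibition was calculated relative to 57 uM furafylline (full inhibition). The reaction used human CYP1A2 at 20nM with Luciferin-ME at its Km, 100uM, driven by an NADPH-regenerating system for 60 min at room temperature.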

[4] = NFAT Signaling Pathway (AID 444; active = well fitted curve in either direction with a large enough effect, not every such curve was filed as active;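 also: carbachol stimulus at about its EC50 of 1 µM final; % is scaled to controls: 0 for no effect and ±100 for the full control effect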); conditions: Jurkat NFAT-bla M1, carbachol, beta-lactamase ratio, 5 h; at 7.69 µM (top of the series) unless noted
Method in brief: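 Jurkat cells carrying an NFAT-driven β-lactamase reporter and co-transfected muscarinic M1 receptor were treated with compound plus carbachol (1 uM final, an EC50 level) for 5 h at 37 °C. CCF4 loading followed for 1 h at RT; 460/530 nm ratio gave %activity.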

[5] = Stat Signaling Pathway (AID 446; active = well fitted curve in either direction with a large enough effect, not every such curve was filed as active;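 also: ME-180 cervical cancer cells given 40 pM IL-6 alongside compound; SIE-controlled beta-lactamase reporter measured as 460/530 nm FRET emission ratio; % is scaled to controls: 0 for no effect and ±100 for the full control effect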); conditions: ME-180 SIE beta-lactamase reporter, IL-6 stimulated, 5 h; at 7.69 µM (top of the series) unless noted
Method in brief: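 ME-180 SIE-bla cells; overnight plating; cpd + IL-6 40 pM, 5 h, 37 C; LiveBLAzer 2.5 h RT; 460/530 nm emission ratio. Normalized to 300 pM IL-6 and 125 nM JAK inhibitor controls.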

[6] = molecular target: Glucocorticoid receptor (Homo sapiens) (UniProt P04150); assay: GR-GFP Redistribution (AID 450;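 active = compounds whose dose series gives a full or clear partial fitted curve of increased nuclear translocation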; also: potency is read from the fitted curve at half-maximal effect); conditions: U2OS GR-GFP nuclear translocation, laser cytometry, 2 h
[7] = molecular target: Glucocorticoid receptor (Homo sapiens) (UniProt P04150); assay: GR-EFC Redistribution (AID 451; calls by dose curve; also: potency is read from the fitted curve at half-maximal effect); conditions: CHO-K1 GR-EFC translocation, beta-gal luminescence, 2 h
Method in brief: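 CHO-K1 cells stably expressing nuclear-localized β-gal enzyme acceptor and GR fused C-terminally to the enzyme donor fragment; ligand-driven nuclear translocation restores β-gal by complementation. Compounds titrated up to 46 uM final, 2 h at 37 °C; luminescence read.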

[8] = molecular target: Mitogen-activated protein kinase 10 (Mus musculus) (UniProt Q61831); assay: JNK3 AlphaScreen Assay (AID 530; active = well fitted curve in either direction with a large enough effect, not every such curve was filed as active;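 also: kinase came from lysate of stimulated human HepG2 cells; signal reports phosphorylation of biotinylated GST-cJun 1-79 at Ser73 with 10 µM ATP; % is scaled to controls: 0 for no effect and ±100 for the full control effect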); conditions: JNK3 lysate, c-Jun phosphorylation; series mostly up to 57.1 µM
Method in brief: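 JNK3 came from HepG2 lysates pre-activated with IL-1beta and TNF-alpha and phosphorylated biotinylated GST-cJun (1-79) at 10 uM ATP, pH 7.6, room temperature. Compounds were titrated. AlphaScreen signal used anti-phospho-cJun (Ser73) antibody.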

[9] = molecular target: 3',5'-cyclic-AMP phosphodiesterase 4B (Homo sapiens) (UniProt Q07343); assay: qHTS Assay for Inhibitors of PDE-IV (AID 607; active = well fitted activation curve with a large enough effect in the main read-out, with a control signal flat, not every such curve was filed as active; also: % of control where 0% means no effect); conditions: HEK293 ACTOne CNG channel cells, membrane potential fluorescence; series mostly up to 22.9 µM
Method in brief: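 ACTOne HEK293 cells carry a modified cAMP-gated CNG channel and express endogenous PDE4; plated 1000 cells/well, compounds up to 22.9 uM final. Membrane-potential dye fluorescence (ex 535/em 590) was read; parental cells received 10 uM forskolin + 100 uM RO 20-1724.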

[10] = molecular target: Cytochrome P450 3A4 (Homo sapiens) (UniProt P08684); assay: qHTS Assay for Activators of Cytochrome P450 3A4 (AID 885); conditions: recombinant CYP3A4, Luciferin-PPXE luminescence, 60 min; series mostly up to 57.1 µM; also: nearly all actives have a fitted effect of over 65% in size; also: potency is read from the fitted curve at half-maximal effect
Method in brief: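 20nM CYP3A4 + 25uM Luciferin-PPXE (=KM), 200mM KPO4; cpd 10 min RT; NADPH regen, 60 min RT; stop w/ detection buffer, 20 min; luminescence. Normalized to 57 uM ketoconazole.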

[11] = qHTS Assay for Lipid Storage Modulators (AID 1519; calls by dose curve); conditions: Drosophila S3 cells, BODIPY lipid droplet/cell ratio, laser cytometry, cells loaded with oleic acid; for activity change, negative = inhibition: at 57.5 µM (top of the series)
Method in brief: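 Cells seeded at 5,000 per well were treated with compounds over a concentration series and loaded with oleic acid (400 uM, as added). Lipid droplet fluorescence (488 nm excitation, 500-530 nm channel) was read by laser-scanning cytometry and normalized to 20 uM Triacsin C.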

[12] = molecular target: Dual specificity protein kinase CLK4 (Homo sapiens) (UniProt Q9HAZ1); assay: qHTS Assay for Inhibitors of CDC-like Kinase 4 (Kinase-Glo Assay) (AID 1770); conditions: recombinant Clk4, Kinase-Glo ATP depletion luminescence; series mostly up to 66.7 µM; also: nearly all actives have a fitted effect of over 65% in size; also: potency is read from the fitted curve at half-maximal effect
Method in brief: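 Substrate mix (RS peptide 100 uM, ATP 1 uM) dispensed, compound pinned in, then Clk4 added to 25 nM final. Incubated 4.5 h at RT; Kinase-Glo reagent added, luminescence read after 5 min.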

[13] = molecular target: Dual specificity protein kinase CLK4 (Homo sapiens) (UniProt Q9HAZ1); assay: qHTS Assay for Inhibitors of CDC-like Kinase 4 (ADP-Glo Assay) (AID 1771); conditions: recombinant CLK4, ADP-Glo luminescence; series mostly up to 80 µM; also: nearly all actives have a fitted effect of over 70% in size; also: potency is read from the fitted curve at half-maximal effect
Method in brief: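 Kinase reaction: Clk4 at 25 nM, RS repeat peptide substrate at 100 uM, ATP at 1 uM, 1 hr, room temperature. Product ADP detected as luciferase signal via ADP-Glo.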

[14] = molecular target: Dual specificity protein kinase CLK4 (Homo sapiens) (UniProt Q9HAZ1); assay: qHTS Assay for Inhibitors of CDC-like Kinase 4 (ADP-FP Assay) (AID 1795); conditions: Transcreener ADP fluorescence polarization; series mostly up to 50 µM; also: nearly all actives have a fitted effect of over 60% in size; also: potency is read from the fitted curve at half-maximal effect
Method in brief: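 Clk4 6.25 nM; RS peptide 100 uM; ATP 1 uM; 25 mM Tris pH 7.5, 10 mM MgCl2; 1 h reaction. ADP detected via antibody/orange tracer FP displacement; TG003 positive control.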

[15] = molecular target: Ubiquitin carboxyl-terminal hydrolase 1 (Homo sapiens) (UniProt O94782); assay: Inhibitors of USP1/UAF1: Pilot qHTS (AID 504865); conditions: purified USP1/UAF1, Ub-rhodamine cleavage fluorescence; series mostly up to 54.9 µM;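 also: rhodamine fluorescence freed from ubiquitin-rhodamine substrate followed over time; top concentration of the series differs between compounds; % is scaled to controls: 0 for no effect and ±100 for the full control effect; nearly all actives have a fitted effect of over 35% in size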
Method in brief: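 In 50mM HEPES pH 7.8 containing 0.5mM EDTA, 1mM TCEP, 0.1 mg/ml BSA and 0.01% Tween-20, 1nM USP1/UAF1 is exposed to compound for 15 min, then Ub-Rho (150nM final) is added and fluorescence is read over time.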

[16] = Primary qHTS for small molecule stabilizers of the endoplasmic reticulum resident proteome: Secreted ER Calcium Modulated Protein (SERCaMP) assay (AID 1508630); conditions: SH-SY5Y GLuc-SERCaMP (Gaussia luciferase released on ER calcium loss) secretion, thapsigargin, luminescence; series mostly up to 38.4 µM; also: % is scaled to controls: 0 for no effect and ±100 for the full control effect
Method in brief: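 GLuc-SERCaMP-expressing SH-SY5Y cells, pretreated 16 h with compound, are challenged with thapsigargin to empty ER calcium stores; after 4 h, coelenterazine is added directly to the medium and luminescence is imaged.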

[17] = molecular target: Cytochrome P450 2D6 (Homo sapiens) (UniProt P10635); assay: qHTS Assay for Inhibitors and Substrates of Cytochrome P450 2D6 (AID 891); conditions: recombinant CYP2D6, luciferin-ME EGE luminescence; series mostly up to 57.1 µM; also: potency is read from the fitted curve at half-maximal effect; nearly all actives have a fitted effect of over 60% in size
Method in brief: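 Human CYP2D6 (5 nM) with 30 uM Luciferin-ME EGE (at Km) in 100 mM KPO4, compound preincubated 10 min, then NADPH regeneration system for 60 min at room temperature. Luciferin read by luminescence; normalized to 1.43 uM quinidine.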

[18] = molecular target: Cytochrome P450 3A4 (Homo sapiens) (UniProt P08684); assay: qHTS Assay for Inhibitors and Substrates of Cytochrome P450 3A4 (AID 884); conditions: recombinant CYP3A4, Luciferin-PPXE luminescence; series mostly up to 57.1 µM; also: % is scaled to controls: 0 for no effect and ±100 for the full control effect; nearly all actives have a fitted effect of over 50% in size
Method in brief: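 20 nM human CYP3A4 with 25 uM Luciferin-PPXE (at KM) in 200 mM KPO4, preincubated 10 min with compound; NADPH regeneration started a 60 min RT reaction. Luciferin detected by luminescence, normalized to 57 uM ketoconazole as full inhibition.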

[19] = measured here: cell count channel max response
[20] = measured here: lipid channel max response

Sequence of 3',5'-cyclic-AMP phosphodiesterase 4B (Homo sapiens) (Q07343 whole entry, looked up): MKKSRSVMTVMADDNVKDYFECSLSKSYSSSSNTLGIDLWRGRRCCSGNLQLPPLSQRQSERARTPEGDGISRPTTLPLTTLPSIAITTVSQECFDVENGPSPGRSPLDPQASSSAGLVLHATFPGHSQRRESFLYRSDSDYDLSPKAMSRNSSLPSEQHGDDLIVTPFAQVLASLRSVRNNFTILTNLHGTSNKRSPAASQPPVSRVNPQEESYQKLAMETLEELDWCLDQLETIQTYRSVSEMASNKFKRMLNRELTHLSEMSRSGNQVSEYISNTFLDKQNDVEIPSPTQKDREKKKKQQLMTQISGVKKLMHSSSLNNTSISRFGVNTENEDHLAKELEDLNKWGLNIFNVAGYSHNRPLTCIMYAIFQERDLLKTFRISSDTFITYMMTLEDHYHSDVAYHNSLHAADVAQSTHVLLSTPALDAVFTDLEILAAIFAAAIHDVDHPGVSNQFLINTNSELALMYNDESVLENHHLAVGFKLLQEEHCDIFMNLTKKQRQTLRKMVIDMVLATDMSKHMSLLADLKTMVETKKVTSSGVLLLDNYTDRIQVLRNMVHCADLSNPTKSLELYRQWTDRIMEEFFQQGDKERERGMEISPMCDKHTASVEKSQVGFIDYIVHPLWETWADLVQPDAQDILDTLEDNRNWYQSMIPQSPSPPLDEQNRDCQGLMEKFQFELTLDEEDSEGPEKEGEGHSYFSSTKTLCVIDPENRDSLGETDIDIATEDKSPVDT
Sequence of Lysosomal acid glucosylceramidase (Homo sapiens) (P04062 whole entry, looked up): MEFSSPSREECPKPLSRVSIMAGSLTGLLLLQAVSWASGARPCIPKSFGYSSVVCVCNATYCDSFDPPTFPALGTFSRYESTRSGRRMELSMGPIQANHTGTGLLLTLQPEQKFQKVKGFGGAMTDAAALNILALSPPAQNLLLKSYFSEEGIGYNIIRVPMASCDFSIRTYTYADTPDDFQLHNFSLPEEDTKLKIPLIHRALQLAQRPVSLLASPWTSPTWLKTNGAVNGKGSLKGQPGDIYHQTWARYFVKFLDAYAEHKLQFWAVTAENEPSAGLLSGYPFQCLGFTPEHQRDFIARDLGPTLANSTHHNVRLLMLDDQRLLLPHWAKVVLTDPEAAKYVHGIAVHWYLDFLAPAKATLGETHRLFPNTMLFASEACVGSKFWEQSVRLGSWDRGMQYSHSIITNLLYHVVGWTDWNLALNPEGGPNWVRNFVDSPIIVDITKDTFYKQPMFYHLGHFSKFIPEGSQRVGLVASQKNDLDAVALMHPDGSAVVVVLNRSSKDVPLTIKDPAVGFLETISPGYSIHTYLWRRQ
Sequence of Dual specificity protein kinase CLK4 (Homo sapiens) (Q9HAZ1 whole entry, looked up): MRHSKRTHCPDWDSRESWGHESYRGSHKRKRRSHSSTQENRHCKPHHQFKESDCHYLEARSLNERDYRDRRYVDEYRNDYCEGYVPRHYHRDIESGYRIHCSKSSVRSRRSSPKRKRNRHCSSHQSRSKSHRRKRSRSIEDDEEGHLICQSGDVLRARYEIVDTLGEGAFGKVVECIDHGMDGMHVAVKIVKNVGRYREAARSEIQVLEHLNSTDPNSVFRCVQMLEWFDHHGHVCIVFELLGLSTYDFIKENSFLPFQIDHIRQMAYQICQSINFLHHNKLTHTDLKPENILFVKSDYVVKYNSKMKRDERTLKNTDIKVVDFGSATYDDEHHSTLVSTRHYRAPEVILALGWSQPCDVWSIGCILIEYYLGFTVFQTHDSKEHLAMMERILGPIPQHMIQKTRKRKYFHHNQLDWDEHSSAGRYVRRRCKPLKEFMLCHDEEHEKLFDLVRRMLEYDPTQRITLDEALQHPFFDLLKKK
Sequence of Ubiquitin carboxyl-terminal hydrolase 1 (Homo sapiens) (O94782 whole entry, looked up): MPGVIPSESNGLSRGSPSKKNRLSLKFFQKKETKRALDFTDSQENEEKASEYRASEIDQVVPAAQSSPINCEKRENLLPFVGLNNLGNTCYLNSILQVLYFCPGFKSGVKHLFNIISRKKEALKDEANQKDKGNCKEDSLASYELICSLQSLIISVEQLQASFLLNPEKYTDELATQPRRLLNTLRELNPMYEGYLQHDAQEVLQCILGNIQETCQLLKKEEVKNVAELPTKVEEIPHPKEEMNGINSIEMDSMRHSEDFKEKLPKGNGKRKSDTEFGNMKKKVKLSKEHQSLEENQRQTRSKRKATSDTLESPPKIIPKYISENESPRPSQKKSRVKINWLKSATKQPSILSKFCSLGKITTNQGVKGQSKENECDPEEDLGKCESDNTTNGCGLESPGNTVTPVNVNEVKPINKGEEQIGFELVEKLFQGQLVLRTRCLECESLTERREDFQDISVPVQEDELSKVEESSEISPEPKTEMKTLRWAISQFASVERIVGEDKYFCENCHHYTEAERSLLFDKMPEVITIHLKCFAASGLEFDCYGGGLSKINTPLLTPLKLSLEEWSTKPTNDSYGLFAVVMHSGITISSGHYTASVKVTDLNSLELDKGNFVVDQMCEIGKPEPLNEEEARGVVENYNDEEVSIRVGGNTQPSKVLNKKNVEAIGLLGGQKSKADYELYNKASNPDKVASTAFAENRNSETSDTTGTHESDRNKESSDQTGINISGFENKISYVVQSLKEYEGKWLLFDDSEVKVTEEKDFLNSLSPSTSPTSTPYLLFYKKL
Sequence of Cytochrome P450 1A2 (Homo sapiens) (P05177 whole entry, looked up): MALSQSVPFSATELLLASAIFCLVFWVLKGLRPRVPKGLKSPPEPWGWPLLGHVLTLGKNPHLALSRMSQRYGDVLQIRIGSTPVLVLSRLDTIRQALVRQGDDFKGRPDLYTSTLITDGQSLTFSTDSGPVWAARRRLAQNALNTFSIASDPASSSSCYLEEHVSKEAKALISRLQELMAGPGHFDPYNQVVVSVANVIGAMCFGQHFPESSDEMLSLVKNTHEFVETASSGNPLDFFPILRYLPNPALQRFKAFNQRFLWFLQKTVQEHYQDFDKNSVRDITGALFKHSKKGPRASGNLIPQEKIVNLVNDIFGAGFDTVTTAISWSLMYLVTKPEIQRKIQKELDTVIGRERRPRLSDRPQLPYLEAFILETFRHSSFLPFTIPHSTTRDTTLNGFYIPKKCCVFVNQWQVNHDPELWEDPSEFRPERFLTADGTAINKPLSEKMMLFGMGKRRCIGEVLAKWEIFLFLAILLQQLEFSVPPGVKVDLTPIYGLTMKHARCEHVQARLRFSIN
Sequence of Cytochrome P450 3A4 (Homo sapiens) (P08684 whole entry, looked up): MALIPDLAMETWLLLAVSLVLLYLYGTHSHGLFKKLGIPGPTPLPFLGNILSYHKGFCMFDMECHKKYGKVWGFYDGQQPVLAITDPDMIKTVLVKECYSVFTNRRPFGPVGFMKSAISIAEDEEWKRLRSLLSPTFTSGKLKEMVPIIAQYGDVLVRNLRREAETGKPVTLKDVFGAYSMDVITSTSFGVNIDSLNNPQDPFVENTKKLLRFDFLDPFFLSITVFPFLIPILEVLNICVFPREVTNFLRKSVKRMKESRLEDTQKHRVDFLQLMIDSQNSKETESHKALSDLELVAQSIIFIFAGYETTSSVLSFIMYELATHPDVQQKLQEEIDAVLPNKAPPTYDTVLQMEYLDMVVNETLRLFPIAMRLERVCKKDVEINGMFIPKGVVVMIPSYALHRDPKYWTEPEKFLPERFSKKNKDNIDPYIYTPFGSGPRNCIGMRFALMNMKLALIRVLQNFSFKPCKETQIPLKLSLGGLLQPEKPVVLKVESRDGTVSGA
Sequence of Glucocorticoid receptor (Homo sapiens) (P04150 whole entry, looked up, the tested form may be a part): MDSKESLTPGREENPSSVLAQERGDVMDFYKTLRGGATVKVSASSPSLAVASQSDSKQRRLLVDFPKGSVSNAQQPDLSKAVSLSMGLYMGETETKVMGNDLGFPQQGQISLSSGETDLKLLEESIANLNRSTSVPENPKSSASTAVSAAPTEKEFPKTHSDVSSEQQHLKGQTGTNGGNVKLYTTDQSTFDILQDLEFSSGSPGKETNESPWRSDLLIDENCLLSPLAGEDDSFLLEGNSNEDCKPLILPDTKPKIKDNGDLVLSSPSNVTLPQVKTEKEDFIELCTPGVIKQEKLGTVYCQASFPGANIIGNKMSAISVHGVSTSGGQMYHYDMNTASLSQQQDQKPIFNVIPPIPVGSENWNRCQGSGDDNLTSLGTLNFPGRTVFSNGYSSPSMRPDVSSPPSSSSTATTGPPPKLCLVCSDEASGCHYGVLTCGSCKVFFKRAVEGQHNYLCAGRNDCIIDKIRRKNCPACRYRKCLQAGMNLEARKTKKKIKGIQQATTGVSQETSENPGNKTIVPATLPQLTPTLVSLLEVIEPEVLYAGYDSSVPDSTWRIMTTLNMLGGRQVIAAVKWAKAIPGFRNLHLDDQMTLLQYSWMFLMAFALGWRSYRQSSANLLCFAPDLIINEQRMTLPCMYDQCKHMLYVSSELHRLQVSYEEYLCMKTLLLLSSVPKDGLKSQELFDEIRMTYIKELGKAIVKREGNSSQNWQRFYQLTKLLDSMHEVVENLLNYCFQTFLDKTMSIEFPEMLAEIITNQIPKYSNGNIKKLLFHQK
Sequence of Cytochrome P450 2D6 (Homo sapiens) (P10635 whole entry, looked up): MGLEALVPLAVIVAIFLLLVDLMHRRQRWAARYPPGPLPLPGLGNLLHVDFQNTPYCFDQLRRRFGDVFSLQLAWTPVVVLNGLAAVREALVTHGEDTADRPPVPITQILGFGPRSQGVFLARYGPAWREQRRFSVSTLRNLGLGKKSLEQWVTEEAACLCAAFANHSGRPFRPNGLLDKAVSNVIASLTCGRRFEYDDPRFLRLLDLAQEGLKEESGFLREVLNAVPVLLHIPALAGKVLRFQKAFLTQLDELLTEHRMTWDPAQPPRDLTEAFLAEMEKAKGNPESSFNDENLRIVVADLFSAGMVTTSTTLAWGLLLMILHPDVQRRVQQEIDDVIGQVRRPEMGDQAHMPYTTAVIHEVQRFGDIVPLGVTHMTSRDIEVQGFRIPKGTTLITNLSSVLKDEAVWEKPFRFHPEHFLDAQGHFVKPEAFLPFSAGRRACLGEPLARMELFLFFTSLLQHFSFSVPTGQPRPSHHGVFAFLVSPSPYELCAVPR

SMILES | Potency [1] | activity change, negative = inhibition [2] | Potency [3] | activity change, negative = inhibition [4] | activity, negative = inhibition [5] | Potency [6] | Potency [7] | outcome [8] | Potency [9] | Potency [10] | activity change, negative = inhibition [11] | max response [11, 19] [%] | max response [11, 20] [%] | Potency [12] | Potency [13] | Potency [14] | Potency [15] | Potency [16] | Potency [17] | Potency [18]
CN(C)c1ncc2nc(-c3cc(F)cc(F)c3)c(=O)n(CCC#N)c2n1 | > 11.4 µM (inactive) | 4.37% (inactive) | inactive | 29.2% (inactive) | 2.22% (inactive) | > 9.22 µM (inactive) | > 46 µM (inactive) | inactive | inactive | inactive | 3.22% (inactive) | 19.6 | 21.3 | inactive | inactive | inactive | inactive | inactive |  | 
Cc1cnc(CNc2ncnc3ccc(-c4ccoc4)cc23)cn1 | > 11.4 µM (inactive) | -14.2% (inactive) | 12.6 µM (active) | -6.73% (inactive) | -13.1% (inactive) | > 46 µM (inactive) | > 46 µM (inactive) | inactive | inactive | inactive | 0.59% (inactive) | 20.6 | 16.4 | 0.251 µM (active) | 0.224 µM (active) | 0.224 µM (active) | inactive | inactive |  | 
N#Cc1cccc(-c2nc3cnc(N4CCOCC4)nc3n(C[C@H]3CCCO3)c2=O)c1 | > 11.4 µM (inactive) | -1.16% (inactive) | 0.794 µM (active) | 1.23% (inactive) | 6.63% (inactive) | > 9.22 µM (inactive) | > 46 µM (inactive) | inactive | inactive |  | 4.04% (inactive) | 10 | 11.4 | inactive | inactive | inactive | inactive | inactive |  | 
CN1CCN(c2ncncc2-c2ccc(C(=O)N(C)C)cc2)CC1 | > 11.4 µM (inactive) | 14.8% (inactive) | 15.8 µM (active) | 4.17% (inactive) |  | > 46 µM (inactive) | > 46 µM (inactive) | inactive | inactive | inactive | 1.02% (inactive) | 12.3 | 11.3 | inactive | inactive | inactive | inactive | inactive | 0.251 µM (active) | 
FC(F)(F)c1ccccc1-c1cc(NCc2ccccc2)ncn1 | > 11.4 µM (inactive) | -15.2% (inactive) | 12.6 µM (active) | -0.248% (inactive) | 4.93% (inactive) | > 46 µM (inactive) | > 46 µM (inactive) | inactive |  | 10 µM (active) | 5.85% (inactive) | 14.8 | 20.1 | inactive | inactive | inactive |  | inactive |  | inactive
